# High-throughput results: PubChem BioAssay, The Scripps Research Institute Molecular Screening Center
# FBW7 act: activators of human E3 ligase FBW7; Q969H0; AlphaScreen FBW7–phospho-cyclin E peptide binding, activator screen; normalized activity (activation), % at 26.1 µM; 0.13% of 650,000 active; AID 1259310; in the data active = normalized activity above about 1.9%;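 note: purified mutant Fbw7 with reduced substrate affinity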
# MITF inh: inhibitors of human MITF | AlphaScreen MITF homodimerization, bead proximity signal | 0.91% of 650,000 active | O75030 | inhibition, % at 2.6 µM; in the data active = inhibition above about 50%;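 note: 0% = vehicle wells with protein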
# TEAD-YAP block: TEAD-YAP interaction inhibition; HEK-TIYL cells, TEAD-Gal4/YAP UAS-luciferase luminescence; inhibition, % at 9.12 µM; 1.4% of 640,000 active; in the data active = inhibition above about 32%;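 note: 0% = median of test compound wells and 100% = reference inhibitor wells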
# GPR151 ag: human GPR151 activation. activation, % at 11.2 µM. PathHunter beta-arrestin GPR151 cells, luminescence. 1% of 650,000 active. Q8TDV0; in the data active = activation above about 4.9%;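 note: 0% = median of compound wells and 100% = cells with positive control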
# Target sequence (Q8TDV0 whole entry, looked up): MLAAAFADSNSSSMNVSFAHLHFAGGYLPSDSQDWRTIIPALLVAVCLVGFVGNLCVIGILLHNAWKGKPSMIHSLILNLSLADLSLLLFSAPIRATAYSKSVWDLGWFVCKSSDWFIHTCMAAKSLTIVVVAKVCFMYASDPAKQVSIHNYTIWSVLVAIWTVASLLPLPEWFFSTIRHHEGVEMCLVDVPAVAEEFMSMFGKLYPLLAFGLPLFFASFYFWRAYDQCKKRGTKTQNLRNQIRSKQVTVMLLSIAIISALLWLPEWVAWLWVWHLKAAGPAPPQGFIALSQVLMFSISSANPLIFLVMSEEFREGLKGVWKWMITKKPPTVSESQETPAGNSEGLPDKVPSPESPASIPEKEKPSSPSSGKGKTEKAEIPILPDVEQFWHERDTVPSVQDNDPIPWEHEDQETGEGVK
# Numbers without * were called inactive; . = no result shown. An excerpt weighted towards active compounds, which were near 3.4% of everything screened.
SMILES,FBW7 act,MITF inh,TEAD-YAP block,GPR151 ag
Cc1ccc(SCCNC(=O)CCl)cc1,0,-1,43*,0
C=CCN1C(=O)/C(=C\c2cc(Cl)c(O)c(Cl)c2)C(=O)NC1=S,0,6,1,0
CCOC(=O)C1=C(C)NC(C)=C(C(=O)OC)C1c1cc(Cl)cc(Cl)c1OC (configuration not stated),0,10,8,-1
COc1ccc(C2=N/C(=C\c3cccc(F)c3)C(=O)O2)cc1,0,5,-11,-1
O=C1c2ccccc2C(=O)c2c(NCCCN(CCO)CCO)cccc21,-1,15,41*,1
CCOc1cccc(NC(=O)c2ccc(S(=O)(=O)N3CCCCC3)cc2)c1,0,-6,2,0
CCn1c(CN2CCCC(CNC(=O)c3cccnc3)C2)nc2ccccc21 (configuration not stated),0,0,-7,0
C[C@H]1C(=O)N(C)CCN1C(=O)c1cc(COc2cccc3cnccc23)on1,0,-10,36*,2
COc1ccc(-c2n[nH]c(C)c2Oc2ccccc2F)c(O)c1,0,0,2,1
O=C(Nc1ccc(Cl)cc1)Nc1ccc(S(=O)(=O)Nc2ncccn2)cc1,2.5*,-23,-2,-1
O=C(O)c1ccc(N/N=C/c2c[nH]c3ccccc23)cc1,0,-2,85*,-6
CCCCC[C@@](C)(O)/C=C/[C@@H]1[C@@H](C/C=C\CCCC(=O)OC)[C@@H](O)C[C@H]1O,.,6,.,1
COc1ccc(C(=O)NCCc2c(C)[nH]c3c(C)ccc(F)c23)cc1OC,0,8,4,1
c1ccc(-c2cc(N3CCc4ccccc4C3)nc(-c3ccccn3)n2)nc1,-1,85*,69*,1
O=C1C2CCCCC2C(=O)N1c1ccc2c(c1)CCC2 (configuration not stated),0,19,-18,-3
Cc1cc(Cl)c2ccc(Cl)c(C)c2n1,0,5,-4,2
O=[N+]([O-])c1cc(S(=O)(=O)O)c(Cl)cc1NCCO,0,1,5,1
CCOCc1cc(CN2CCCCC2)c(O)c2ncccc12,-1,103*,27,-1
COc1ccc(S(=O)(=O)Nc2cc(C)ccc2OC)cc1,0,1,58*,0
Cc1nc(N2CCCCC2)c2c(C)c(C(=O)N3CCN(c4ccc([N+](=O)[O-])cc4)CC3)sc2n1,0,6,18,-1
COc1ccccc1CN(Cc1cc2cccc(C)c2n2nnnc12)C(=O)c1ccncc1,0,-1,34*,0
O=C1Nc2c(C(F)(F)F)cccc2C12SCCS2,0,8,34*,0
CCOC(=O)c1cc(-c2ccc(N(CC)CC)cc2)no1,5.3*,11,-58,0
Cc1ccc(NC(=O)CCn2ccnc2C)cc1C,0,-6,16,3
CCOC(=O)c1ccc(NC(=O)c2cccc(S(=O)(=O)N(CC)CC)c2)cc1,0,5,43*,1
SMILES,FBW7 act,MITF inh,TEAD-YAP block,GPR151 ag
CC1C(=O)N2CCCc3cc(S(=O)(=O)N(Cc4ccccc4)c4ccccc4)cc1c32 (configuration not stated),0,-2,-7,2
O=[N+]([O-])c1nn(-c2ccc(Cl)cc2)n(O)c1=Nc1ccccc1F,0,0,38*,-1
O=CNc1cccc2c1sc1nc[nH]c(=O)c12,0,8,53*,2
Cc1ccc(NC(=O)/C=C/c2ccco2)nc1,0,3,24,-1
Cc1ccc(CNC(=O)CN2C(=O)c3cccc4cccc2c34)cc1,0,6,8,0
Cc1ccc(Cl)cc1N1CCN(c2c(-c3ccc4c(c3)OCC(=O)N4)c(=O)c2=O)CC1,0,-6,61*,4
c1ccc(CN2CCC(Nc3nc(Nc4ccccc4)nc4c3ncn4C3CCCCC3)CC2)cc1,0,18,8,0
O=C(NCCN1CCOCC1)c1cccc(-c2ccc(N3CCOCC3)nc2)n1,0,-7,-1,2
O=S(=O)(/N=C(\Nc1nccs1)c1ccccc1)c1cccs1,0,25,-7,-3
O=C(N/N=C/c1cc(Cl)ccc1O)c1ccc(F)cc1,0,29,67*,0
COCc1cccc(-c2cncc(-c3cccc(C(=O)NCCN(C)C)c3)n2)c1,0,14,-14,0
CC(C)(C)c1ccc(C(=O)O/N=C(\N)c2ccccc2)cc1,0,-1,86*,0
CCC(Sc1nc2cc3c(cc2c(=O)n1CCCCCC(=O)NCc1ccc2c(c1)OCO2)OCO3)C(=O)NCc1cccnc1 (configuration not stated),0,-13,-5,0
O=C(Nc1ccc(Cl)c(Cl)c1)c1ccc(F)c(S(=O)(=O)N2CCN(C3CCCCC3)CC2)c1,0,-6,4,-1
Oc1ccc(O)c(Cc2nc3ccccc3s2)c1,0,2,53*,4
N#Cc1sc2nccc(Nc3ccccc3)c2c1N,0,6,34*,0
COC(=O)C1=CN(CC2CCCO2)C=C(C(=O)OC)C1c1cccc(Oc2ccccc2)c1 (configuration not stated),2.4*,-16,-24,0
CCN(CC)S(=O)(=O)c1cccc(C(=O)N/N=C/c2ccc(O)c(O)c2O)c1,-1,61*,-6,2
O=C(c1ccc(Cl)cc1)c1cc([N+](=O)[O-])ccc1N1CCCCCC1,0,5,3,0
Cc1csc(NC(=O)c2cc([N+](=O)[O-])ccc2Sc2nnnn2C)n1,0,2,39*,2
CCN1CCN(C(c2cccs2)C(C)NC(=O)c2cccc(C)c2)CC1 (configuration not stated),0,9,7,0
COCCCN1C(=O)c2[nH]nc(-c3ccccc3O)c2C1c1ccc(C)cc1 (configuration not stated),0,-6,43*,-1
CCCNc1nc(Nc2ccccc2)nc2c1ncn2-c1ccsc1,0,10,55*,0
CC(C)c1ccc(NC(=O)CN2C(=O)C3(OCCCO3)c3ccccc32)cc1,0,8,10,2
Oc1ccc(Nc2nc(-c3ccc(O)c(O)c3)cs2)cc1,0,54*,-78,0
C=CCNC(=O)c1cccc(I)c1,0,-12,-2,0
COc1ccc(CN2COc3cc4c(cc3C2)OCO4)cc1,0,-10,-1,-1
Oc1ccc(CCNc2nc(Nc3ccc(-n4ccnc4)cc3)nc3c2ncn3-c2ccsc2)cc1,0,6,62*,0
CC/C(C)=N\NC(=O)c1cc(OC)c(OC)c(OC)c1,0,12,58*,4
O=C(Cc1cccs1)NCCCCCCNC(=O)Cc1cccs1,0,3,-4,0
